# Test results published in PubChem BioAssay AID651568 (National Center for Advancing Translational Sciences (NCATS), 2012).
# The whole screen tested about 1,200 compounds, of which about 55 (5%) were called active. Not shown: some 15% with an inconclusive outcome. This excerpt belongs to a sample that is enriched for actives. Unmarked numbers belong to inactive results. Calls follow the shape of the dose curve; as a rule, active = well fitted inhibition curve with a large enough effect; inconclusive = small, poorly fitted or top-dose-only effect; inactive = no such curve, though single readings can be large or run the other way.
# Assay: qHTS Assay to Find Inhibitors of Chronic Active B-Cell Receptor Signaling: Hit Validation in Renilla Reporter Assay; also: nearly all actives have a fitted effect of over 70% in size
# Settings: TMD8 IkB-Renilla luciferase reporter, NF-kB signaling; series mostly up to 57.5 µM; activity change, negative = inhibition: at the top concentration
# In short: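 Dual-Glo luminescence read-out of constitutively expressed IkB-Photinus/Renilla luciferase reporters in ABC-DLBCL lines, used to retest primary hits; reporter enzymes differ from the click beetle luciferases used in the primary screen.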
# % is scaled to controls: 0 for no effect and ±100 for the full control effect; potency is read from the fitted curve at half-maximal effect.
SMILES,"activity change, negative = inhibition",Potency
C=CCN(C(=O)CSC1=NC(=O)CN1C(C)=O)c1nc(C)c(-c2ccccc2)s1,58.9%,–
CCOC(=O)c1[nH]c(C)c(C(=O)OCC)c1C,-18.6%,–
CCn1ncc(C2=NOC(C(=O)NCc3ccccc3)C2)c1C (stereo not drawn),-18.4%,–
CCOc1ccc(OCc2ccc(C(=O)N/N=C(\C)c3ccccn3)cc2)cc1,-3.8%,–
Cc1cccc(NS(=O)(=O)c2ccc(C3CCCCC3)cc2)n1,–,13.5 µM (active)
CCCc1nnc(NC(=S)Nc2ccccc2)s1,-2.24%,–
COc1cc(/C=C\C(=O)OCn2nnc3ccccc3c2=O)cc(OC)c1OC,3.59%,–
O=C(Nc1ncc(Cc2ccc(SC(F)F)cc2)s1)c1ccc(OC(F)F)cc1,-27.7%,–
COc1cc(OC)cc(C(=O)Oc2c(CN3CCOCC3)cc(Cl)c3cccnc23)c1,1.92%,–
Cc1cccc(C(=O)N[C@H](C(=O)Nc2nc3ccccc3[nH]2)C(C)C)c1,-18.3%,–
OC(CNCc1ccc(-c2ccccc2)cc1)c1ccccc1 (stereo not drawn),-0.413%,–
COC(=O)[C@@H]1[C@@H](C#N)C2(c3ccccc3-c3ccccc32)N(c2ccc(Cl)cc2)N1C#N,–,4.78 µM (active)
O=C(/C=C/c1ccc(O)cc1)c1ccc(O)cc1O,–,10.7 µM (active)
c1ccc(C2=Nn3c(nnc3-c3n[nH]c4c3CCC4)SC2)cc1,-11.8%,–
Cc1cc(C)cc(NS(=O)(=O)c2ccc(-c3cnc(C4CC4)o3)cc2)c1,25.8%,–
CCOc1ccc2c(c1)OC(c1ccc(OC)cc1)(C(F)(F)F)NC2=O (stereo not drawn),-4.62%,–
O=C(CSc1nc2ccccc2c(=O)n1-c1ccccc1F)NC1CC1,-9.62%,–
COc1ccccc1NC(=O)COc1ccc(-c2nn(C)c(=O)c3ccccc23)cc1,-8.93%,–
CCOC(=O)C1=C(C)NC(C)=C(C(=O)OCC)C1C(=O)OCC(=O)NCc1ccccc1OC,20.3%,–
COc1cc(/C=C2\N=C(c3ccccc3)NNC2=O)cc(OC)c1OC,24.1%,–
Cc1cc(Cl)n2c(nc3ccccc32)c1C#N,–,1.9 µM (active)
COc1ccc(C(=O)/C=C/c2ccc(O)cc2)c2c1CC(O)C(C)(C)O2 (stereo not drawn),–,23.9 µM (active)
Cc1cc(C)n(-c2nc3ccccc3c(=O)n2OCC#N)n1,–,16.9 µM (active)
C=CCn1c(SCC(=O)Nc2cccc(S(N)(=O)=O)c2)nc2sc(C)c(C)c2c1=O,5.08%,–
Cc1ccc(/C=N/NC(=O)c2cc(-c3cccnc3)nc3ccccc23)cc1,-4.67%,–
CC(=O)c1cc(C#N)c(SCCC(C)C)nc1C,-0.979%,–

SMILES,"activity change, negative = inhibition",Potency
O=C(CCl)Nc1cc(S(=O)(=O)N2CCCCCC2)ccc1Cl,-87.8%,–
O=C(N1CCN(c2ccccn2)CC1)N1c2ccccc2Sc2ccccc21,0.521%,–
COc1cccc(C(=O)Nc2cc(NC(=O)c3cccs3)ccc2C)c1OC,12.1%,–
CC(=O)Nc1ccc(NS(=O)(=O)c2cc(-c3n[nH]c(=O)c4ccccc34)ccc2C)cc1,19.6%,–
COc1ccc(-c2c(C)c3ccc(O)cc3oc2=O)cc1OC,28.9%,–
CCN(c1ccccc1)S(=O)(=O)c1ccc(C(=O)NNC(=O)c2ccccc2F)cc1,1.63%,–
CCC(NC(=O)CCc1c(C)c2cc3c4c(oc3cc2oc1=O)CCCC4)C(=O)O (stereo not drawn),-10.2%,–
O=C(CCl)Nc1cccc(S(=O)(=O)NC2=NCCCCC2)c1,–,19 µM (active)
Cc1ccccc1Nc1nc(N)nc(COC(=O)c2cccc(S(=O)(=O)N(C)C)c2)n1,15%,–
CC(=O)OCC(=O)[C@@]1(O)CC[C@H]2[C@@H]3CCC4=CC(=O)C=C[C@]4(C)[C@H]3[C@@H](O)C[C@@]21C,0.226%,–
O=C(Cc1n[nH]c(=O)c2ccccc12)OCC(=O)c1ccc2c(c1)OCCO2,2.17%,–
COc1ccc(OC)c(Nc2c3c(nc4ccccc24)CCC3)c1,-24.8%,–
COc1ccc(C)cc1NC(=O)CNC(c1ccccc1)c1ccc(C)cc1 (stereo not drawn),3.62%,–
O=[N+]([O-])c1cc(/C=N/O)ccc1Sc1ccccc1,3.47%,–
Cc1c(C(=O)Oc2cccc3cccnc23)oc2ccccc12,-6%,–
CCC1=Nc2cc(C(=O)NCc3ccco3)ccc2Sc2ccc(C)cc21,-16.4%,–
O=C(CCCN1C(=O)/C(=C/c2ccccc2OC(F)F)SC1=S)Nc1cccnc1,–,30.1 µM (active)
COC(=O)c1ccc(C)c(NS(=O)(=O)c2ccc(OC)cc2)c1,32.4%,–
CCOC(=O)c1c(C)n(C)c2ccc(OC)c(NC(=O)CN3CCN(C(=O)c4ccco4)CC3)c12,0.121%,–
Cc1ccc(C)c(NS(=O)(=O)c2ccc(-c3cnc(C4CC4)o3)cc2)c1,-22.1%,–
Cc1noc(C)c1CSc1ncnc2ccccc12,-12.4%,–
CCC1=Nc2cc(C(=O)NCCCOC(C)C)ccc2Sc2ccc(C)cc21,-27.5%,–
CCSc1nc(-c2ccccc2)nc(C(Cl)Cl)n1,–,2.69 µM (active)
CCC(=O)Nc1nonc1-c1nc2ccccc2n1Cc1cccc2ccccc12,-1.91%,–
Cc1ccc(Sc2c(CO)c(-c3ccccc3)nn2C)cc1,4.68%,–
Cc1ccc(COC(=O)c2cc([N+](=O)[O-])ccc2N2CCOCC2)cc1,-17.5%,–

SMILES,"activity change, negative = inhibition",Potency
CN(C)c1nc(=NCc2ccco2)ss1,–,16.9 µM (active)
COc1cc(OC)cc(C(=O)NCc2ccc3c(c2)CCN3C(=O)c2ccccc2)c1,2.99%,–
COc1ccc(NC(=O)C(=O)c2cn(CC(=O)N3CCCC3)c3ccccc23)cc1,5.43%,–
Cc1ccc(S(=O)(=O)n2cc(-c3ccccc3)c3ccccc32)cc1,4.15%,–
CCOc1ccc(S(=O)(=O)Nc2ccc3oc(C)c(C(=O)OCCOC)c3c2)cc1,9.42%,–
O=Cc1ccccc1OCCOc1ccccc1C=O,–,12 µM (active)
Cc1ccccc1NC(=S)N=Nc1c(O)n(C)c2ccc(S(=O)(=O)N3CCOCC3)cc12,-22.4%,–
O=C(Oc1c(CN2CCOCC2)cc(Cl)c2cccnc12)c1ccc(F)cc1,-18.7%,–
COc1cccc(/C=N/NC(=S)Nc2cccc(S(=O)(=O)N(C)C)c2)c1,17.9%,–
CCOc1cccc(C2CC(=O)Nc3cc(OC)c(OC)cc32)c1 (stereo not drawn),5.18%,–
O=C(Oc1c(Cl)cc(Cl)c2cccnc12)c1cccs1,–,23.9 µM (active)
CCOc1ccc(NC(=O)c2cc(OC)nc3ccccc23)cc1,-0.0858%,–
O=C(COc1ccccc1-c1ccccc1)N/N=C/c1ccc2ccccc2c1,-0.205%,–
CCOc1cc(Br)c(C=O)cc1OCC,-3.14%,–
COc1cc(C2C(C#N)=C(N)Oc3cc(N)ccc32)cc(OC)c1OC (stereo not drawn),-28.5%,–
CC(C)(C)c1ccc(C(=O)CCC(=O)NCc2ccccc2)cc1,-2.67%,–
COC(=O)CCC(=O)NC(=S)Nc1sc(C)c(C)c1C(N)=O,4.1%,–
COC(=O)c1cc(C(=O)N2CCN(c3cccc(Cl)c3)CC2)cc([N+](=O)[O-])c1,-0.459%,–
CCOc1ccc(C2=Nn3c(nnc3-c3ccccc3OC)SC2)cc1,-24.7%,–
COc1ccc(C)cc1NS(=O)(=O)c1ccc(-c2cnc(C3CC3)o2)cc1,22.8%,–
CCOC(=O)c1c(C)c(C(=O)OCC)n(C)c1C,-16.5%,–
Cc1ccc(C(=O)O)cc1NC(=S)NC(=O)C(c1ccccc1)c1ccccc1,-23%,–
O=C(Oc1ccc(Cl)c2cccnc12)C12CC3CC(CC(C3)C1)C2,-1.45%,–
COc1ccccc1C(=O)Nc1ccccc1SC(=O)c1ccccc1OC,–,23.9 µM (active)
Cc1c(CCC(=O)NCCC(=O)O)c(=O)oc2c(C)c3oc4c(c3cc12)CCCC4,-15.5%,–
O=C(N/N=C/c1ccc(Cl)cc1)c1n[nH]c2c1CCCC2,-7.41%,–

SMILES,"activity change, negative = inhibition",Potency
Cc1cc(C)cc(N2CC(O)=C(c3nc4ccccc4c(=O)[nH]3)C2=N)c1,-4.94%,–
COc1ccc(/C=N/NC(=O)c2ccc3c(c2)NC(=O)C(C)(C)O3)cc1OC,-5.68%,–
CCN(C(=O)COC(=O)c1cc([N+](=O)[O-])ccc1N1CCOCC1)c1ccccc1,-5.41%,–
CCOc1nc(OCC)nc(N2CCC(C)CC2)n1,-2.28%,–
COc1cc2c(cc1OC)-c1cc(NC3CCCCCC3)nc(=O)n1CC2,-5.21%,–
COc1ccccc1CNS(=O)(=O)c1ccc(-c2cc(C)no2)cc1,3.45%,–
Cc1ccc(NC(=S)NC(=O)C2CC2)cc1Cl,2.69%,–
COc1ccc(-c2cnnn2-c2ccc(N)cc2)cc1OC,1.69%,–
CCn1c(=O)c([N+](=O)[O-])c(Cl)c2ccccc21,–,2.39 µM (active)
O=C(Cc1ccc(-c2ccccc2)cc1)NCc1ccccc1,7.26%,–
COc1ccc(/C=N/NC(=O)CCn2cnc(-c3ccccc3)c2-c2ccccc2)cc1OC,-24.2%,–
COc1cc2sc(-c3ccc(S(C)(=O)=O)cc3)c(C#CCO)c2cc1OC,-5.66%,–
O=C(/C=C/c1ccco1)NC(=S)Nc1cccc(-c2nc3ccccc3o2)c1,9.24%,–
S=c1[nH]nc(-c2ccco2)n1/N=C/C(Cl)=C/c1ccccc1,–,26.9 µM (active)
Cc1c(CCC(=O)N[C@@H](C)C(=O)O)c(=O)oc2cc3oc4c(c3cc12)CCCC4,-1.27%,–
CC1=CC(C)(C)N(S(=O)(=O)c2ccc(C)cc2)c2ccc(C)cc21,-19%,–
COc1cccc(N2CC(O)=C(c3nc4ccccc4s3)C2=N)c1,2.59%,–
N#CC1=C(N)Oc2cc(N)ccc2C1c1cccc(Br)c1 (stereo not drawn),-21.5%,–
Cc1nc(N2N=C(c3ccc(Cl)cc3)CC2c2ccco2)sc1C(=O)N(C)C (stereo not drawn),2.02%,–
O=C1NC(=Nc2ccc(O)cc2)S/C1=C\C=C\c1ccco1,-0.0749%,–
COc1ccc(/C=C2\CCc3ccccc3C2=O)cc1O,–,26.9 µM (active)
CCOC(=O)CSC1=C(C#N)C(c2ccc(C)o2)CC(=O)N1 (stereo not drawn),-23.1%,–
Cc1c(C(=O)N/N=C/c2ccc(Cl)cc2)[nH]c2ccc(Cl)cc12,-78.9%,–
COc1ccc(CNc2nc(NCc3ccc(OC)cc3)c3ncn(C4CCCC4)c3n2)cc1,-20.9%,–
Cc1ccc(/C=C/C(=O)c2nc3ccccc3[nH]2)cc1,–,16.9 µM (active)
